Values joined by “and” are separate entries in the source; they are usually repeats but may differ in a detail not shown here. Equal entries are not always repeated. Inconclusive results are not listed. More than one record can exist for a structure, and the calls need not agree. Active and inactive are the calls of the source. Calls follow the shape of the dose curve; as a rule, active = well fitted curve in the direction sought with a large enough effect in the repeat runs; inconclusive = weak or mixed curves; inactive = no such curve, though single readings can be large; an effect the other way counts as inactive or inconclusive.
biological target: Nuclear receptor subfamily 1 group I member 2 (Homo sapiens) (UniProt O75469); assay: Human pregnane X receptor (PXR) small molecule agonists, qHTS assay (AID 1346982); settings: PXR-Luc HepG2, CYP3A4 luciferase reporter, 24 h; series mostly up to 92.4 µM; activation: at the top concentration; also: nearly all actives have a fitted effect of over 35% in size; also: potency is read from the fitted curve at half-maximal effect
Sequence (O75469 whole entry, looked up): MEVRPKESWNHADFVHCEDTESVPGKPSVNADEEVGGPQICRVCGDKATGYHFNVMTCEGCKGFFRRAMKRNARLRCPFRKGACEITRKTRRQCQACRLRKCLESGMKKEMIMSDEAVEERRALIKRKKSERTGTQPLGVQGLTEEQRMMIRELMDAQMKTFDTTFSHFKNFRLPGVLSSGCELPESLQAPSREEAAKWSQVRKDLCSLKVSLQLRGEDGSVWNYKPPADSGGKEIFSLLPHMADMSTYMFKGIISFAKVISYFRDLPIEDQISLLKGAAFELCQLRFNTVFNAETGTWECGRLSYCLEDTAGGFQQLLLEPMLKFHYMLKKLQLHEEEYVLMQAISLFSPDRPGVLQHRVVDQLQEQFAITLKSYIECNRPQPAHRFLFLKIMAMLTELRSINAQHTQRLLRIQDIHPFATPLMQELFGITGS
Summary of the method: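 Agonist mode qHTS: PXR-Luc HepG2 cells plated 5 hr before DMSO-dissolved compounds were pinned in, cultured 24 hr at 37 C, 5% CO2; ONE-Glo luminescence readout.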
% is scaled to controls: 0 for no effect and ±100 for the full control effect.

Row | SMILES | Potency | activation
1 | C=C(C)C(=O)OCCC[Si](OC)(OC)OC | 60.4 µM (active) and inactive | 
2 | COCC(C)O (centres undefined) | inactive | 
3 | O=C1CCCCC1 | inactive | 
4 | CCCCCCCCCCCCN |  | -20.5% (inactive)
5 | CC1CC(OC(=O)c2ccccc2O)CC(C)(C)C1 (centres undefined) | inactive | 
6 | O=Nc1ccc(O)cc1 | inactive | 
7 | CC1(C)O[C@@H]2C[C@H]3[C@@H]4C[C@H](F)C5=CC(=O)CC[C@]5(C)[C@H]4[C@@H](O)C[C@]3(C)[C@]2(C(=O)CO)O1 | 11.9 µM (active) | 
8 | C[C@@H]1O[C@@H](OC[C@H]2O[C@@H](Oc3c(-c4ccc(O)c(O)c4)oc4cc(O)cc(O)c4c3=O)[C@H](O)[C@@H](O)[C@@H]2O)[C@H](O)[C@H](O)[C@H]1O | inactive | 
9 | Clc1ccc(Cl)c(Cl)c1Cl | inactive | 
10 | CC(C)Cc1ccccc1 | inactive | 
11 | OCC#CCO | 55.3 µM (active) and inactive | 
12 | C=C(C)C(=O)OCC(CC)(COC(=O)C(=C)C)COC(=O)C(=C)C | inactive | 
13 | O=C(c1cc(O)c(O)c(O)c1)c1ccc(O)c(O)c1O | inactive | 
14 | C=C(C)C(=O)OCCCCCC | inactive | 

biological target: Nuclear receptor subfamily 1 group I member 2 (Rattus norvegicus) (UniProt Q9R1A7); assay: Rat pregnane X receptor (rPXR) activation by small molecules, qHTS assay (AID 1346983); settings: rPXR luciferase reporter cells, One-Glo luminescence, 24 h; max activation: stronger effect = higher value; also: nearly all actives have a fitted effect of over 20% in size
Sequence (Q9R1A7 whole entry, looked up): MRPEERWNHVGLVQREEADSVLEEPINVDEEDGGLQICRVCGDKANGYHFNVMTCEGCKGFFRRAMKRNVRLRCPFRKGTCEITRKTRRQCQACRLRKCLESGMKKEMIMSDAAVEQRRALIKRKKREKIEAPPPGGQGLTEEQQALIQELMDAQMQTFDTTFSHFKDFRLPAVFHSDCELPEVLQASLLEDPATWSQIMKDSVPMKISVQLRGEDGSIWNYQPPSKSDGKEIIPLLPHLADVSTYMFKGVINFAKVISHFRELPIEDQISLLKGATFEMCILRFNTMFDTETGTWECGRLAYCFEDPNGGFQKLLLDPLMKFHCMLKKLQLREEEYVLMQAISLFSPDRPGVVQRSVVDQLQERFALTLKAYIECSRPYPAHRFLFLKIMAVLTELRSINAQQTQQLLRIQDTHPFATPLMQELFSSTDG
Summary of the method: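 Cell-based rPXR luciferase reporter assay, 2,000 cells per well, rested 5hr at 37 C before compound addition in DMSO, then 24 hr at 37 C. One-Glo reagent was added and luminescence read after 30 min at room temperature.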

Row | SMILES | max activation
15 | Nc1cc(-c2ccncc2)c[nH]c1=O | -1.94% (inactive)
16 | Oc1ccc(OCc2ccccc2)cc1 | -0.536% (inactive)
17 | O=S(=O)(O)CCS | -3.83% (inactive)
18 | COC(=O)c1ccccc1O | -0.564% (inactive)
19 | CC1CC(OC(=O)c2ccccc2O)CC(C)(C)C1 (centres undefined) | -1.96% (inactive)
20 | C[C@@H]1O[C@@H](OC[C@H]2O[C@@H](Oc3c(-c4ccc(O)c(O)c4)oc4cc(O)cc(O)c4c3=O)[C@H](O)[C@@H](O)[C@@H]2O)[C@H](O)[C@H](O)[C@H]1O | -1.22% (inactive)

biological target: Nuclear receptor subfamily 1 group I member 2 (Homo sapiens) (UniProt O75469); assay: CYP3A4 induction through human pregnane X receptor (PXR) by small molecules, qHTS assay (AID 1346984); settings: DPX-2 HepG2 PXR, CYP3A4-luciferin luminescence, 24 h; series mostly up to 46.1 µM; activation: at the top concentration; also: nearly all actives have a fitted effect of over 40% in size
Summary of the method: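 Steps: seed DPX-2 cells, 5 hr at 37C; pin-transfer compounds; 24 hr at 37C; add Luciferin-IPA (3uM final), 3 hr at 37C; add One-Glo, 30 min RT; read luminescence.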

Row | SMILES | activation
21 | Nc1cc(-c2ccncc2)c[nH]c1=O | -7.72% (inactive)
22 | Oc1ccc(OCc2ccccc2)cc1 | 19.1% [at 20.6 µM] (inactive)
23 | O=S(=O)(O)CCS | -0.0729% (inactive)
24 | COC(=O)c1ccccc1O | 10.9% (inactive)
25 | CC1CC(OC(=O)c2ccccc2O)CC(C)(C)C1 (centres undefined) | 14.8% (inactive)
26 | C[C@@H]1O[C@@H](OC[C@H]2O[C@@H](Oc3c(-c4ccc(O)c(O)c4)oc4cc(O)cc(O)c4c3=O)[C@H](O)[C@@H](O)[C@@H]2O)[C@H](O)[C@H](O)[C@H]1O | 3.28% (inactive)

biological target: Nuclear receptor subfamily 1 group I member 2 (Homo sapiens) (UniProt O75469); assay: Human pregnane X receptor (PXR) activation by small molecules, qHTS assay (AID 1346985); settings: DPX-2 HepG2 CYP3A4-luciferase, 24 h; series mostly up to 38.3 µM; activation: at the top concentration; also: nearly all actives have a fitted effect of over 40% in size
Summary of the method: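 DPX-2 cells (HepG2 co-transfected with a PXR response element and a CYP3A4-promoter luciferase construct) were seeded at 2,000 per well, rested 5 hr at 37C, then exposed to DMSO-dissolved compounds for 24 hr. Activation was read as luciferase luminescence.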

Row | SMILES | activation
27 | Nc1cc(-c2ccncc2)c[nH]c1=O | -4.12% (inactive)
28 | O=S(=O)(O)CCS | -3.92% (inactive)
29 | COC(=O)c1ccccc1O | 2.28% (inactive)
30 | CC1CC(OC(=O)c2ccccc2O)CC(C)(C)C1 (centres undefined) | 26.2% (inactive)
31 | CC1(C)O[C@@H]2C[C@H]3[C@@H]4C[C@H](F)C5=CC(=O)CC[C@]5(C)[C@H]4[C@@H](O)C[C@]3(C)[C@]2(C(=O)CO)O1 | 1.66% [at 17.1 µM] (inactive)
32 | C[C@@H]1O[C@@H](OC[C@H]2O[C@@H](Oc3c(-c4ccc(O)c(O)c4)oc4cc(O)cc(O)c4c3=O)[C@H](O)[C@@H](O)[C@@H]2O)[C@H](O)[C@H](O)[C@H]1O | -1.29% (inactive)

biological target: Cytochrome P450 2D6 (Homo sapiens) (UniProt P10635); assay: Cytochrome P450 Family 2 Subfamily D Member 6 (CYP2D6) small molecule antagonists: luciferase reporter qHTS assay (AID 1671196); settings: P450-Glo CYP2D6 enzyme assay, luciferin luminescence, 1 h; series mostly up to 115 µM; activity change, negative = inhibition: at the top concentration; also: nearly all actives have a fitted effect of over 50% in size; also: potency is read from the fitted curve at half-maximal effect
Sequence (P10635 whole entry, looked up): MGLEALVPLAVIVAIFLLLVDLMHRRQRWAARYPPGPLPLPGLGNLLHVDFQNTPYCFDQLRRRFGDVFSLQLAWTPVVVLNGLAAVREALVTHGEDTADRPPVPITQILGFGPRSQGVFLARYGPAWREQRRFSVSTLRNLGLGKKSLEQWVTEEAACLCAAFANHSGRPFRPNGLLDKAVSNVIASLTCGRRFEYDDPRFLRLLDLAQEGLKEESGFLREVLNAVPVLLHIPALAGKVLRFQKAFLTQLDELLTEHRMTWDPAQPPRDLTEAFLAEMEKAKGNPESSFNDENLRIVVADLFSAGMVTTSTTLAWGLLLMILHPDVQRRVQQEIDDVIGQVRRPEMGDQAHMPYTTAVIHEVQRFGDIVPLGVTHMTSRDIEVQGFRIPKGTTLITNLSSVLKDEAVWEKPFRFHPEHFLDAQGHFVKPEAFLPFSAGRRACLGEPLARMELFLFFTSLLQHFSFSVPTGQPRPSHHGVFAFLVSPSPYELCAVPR
Summary of the method: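 P450-Glo format: CYP2D6 converts a proluciferin substrate to luciferin in an NADPH-driven reaction lasting 1 h at room temperature. Light output, proportional to CYP2D6 activity, reflects interference by test chemicals.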

Row | SMILES | Potency | activity change, negative = inhibition
33 | Nc1cc(-c2ccncc2)c[nH]c1=O | 31.7 µM (active) and 17.4 µM (active) | 
34 | CCOC(=O)C1OC1c1ccccc1 (centres undefined) | inactive | 
35 | O=C(O)c1ccc([N+](=O)[O-])cc1 | inactive | 
36 | Cc1cc(=O)[nH]c(C(C)C)n1 | inactive | 
37 | NC(=O)/N=N/C(N)=O | inactive | 
38 | CCCCCCCCCCCCOCC1CO1 (centres undefined) |  | -8.61% (inactive)
39 | O=S(=O)(O)CCS | 31.3 µM (active) and inactive | 
40 | OC1CCCC1 | inactive | 
41 | COC(=O)c1ccccc1O | inactive | 
42 | Cc1ccc(N)c(S(=O)(=O)O)c1 |  | -13.7% (inactive)
43 | CCCCC(CC)COC(C)=O (centres undefined) | inactive | 
44 | NCCc1ccc(O)c(O)c1 | 63.5 µM (active) and inactive | 
45 | C=C(C#N)C(=O)OCC | 44.7 µM (active) | 
46 | O=[N+]([O-])C(CO)(CO)CO |  | -9.34% (inactive)
47 | CCOC(=O)/C=C\C(=O)OCC | inactive | 
48 | CC(C)(N=C=O)c1cccc(C(C)(C)N=C=O)c1 | 35.3 µM (active) | 

Row | SMILES | Potency | activity change, negative = inhibition
49 | CC[Si](OC(C)=O)(OC(C)=O)OC(C)=O | 35.6 µM (active) | 
50 | C=C(C)C(=O)OCCCCCCCCCCCC | inactive | 
51 | C=C(C)C(=O)OCCC[Si](OC)(OC)OC | 62.6 µM (active) and inactive | 
52 | COCC(C)O (centres undefined) |  | -6.07% (inactive)
53 | O=C1CCCCC1 | inactive | 
54 | CCCCCCCCCCCCN | 16 µM (active) and 2.24 µM (active) and 8.09 µM (active) | 
55 | CC1CC(OC(=O)c2ccccc2O)CC(C)(C)C1 (centres undefined) | inactive | 
56 | O=Nc1ccc(O)cc1 | 39 µM (active) | 
57 | CC1(C)O[C@@H]2C[C@H]3[C@@H]4C[C@H](F)C5=CC(=O)CC[C@]5(C)[C@H]4[C@@H](O)C[C@]3(C)[C@]2(C(=O)CO)O1 | inactive | 
58 | C[C@@H]1O[C@@H](OC[C@H]2O[C@@H](Oc3c(-c4ccc(O)c(O)c4)oc4cc(O)cc(O)c4c3=O)[C@H](O)[C@@H](O)[C@@H]2O)[C@H](O)[C@H](O)[C@H]1O | inactive | 
59 | Clc1ccc(Cl)c(Cl)c1Cl | inactive | 
60 | CC(C)Cc1ccccc1 | inactive | 
61 | OCC#CCO | inactive | 
62 | C=C(C)C(=O)OCC(CC)(COC(=O)C(=C)C)COC(=O)C(=C)C | 16.2 µM (active) | 
63 | O=C(c1cc(O)c(O)c(O)c1)c1ccc(O)c(O)c1O | 31.6 µM (active) and inactive | 
64 | C=C(C)C(=O)OCCCCCC | inactive | 

Source: PubChem BioAssay (Tox21)
